From PubChem BioAssay (NCI) come the findings set out here.

This is part of a sample that, as a whole, favours compounds with a hit. Of some 83,000 tested, about 20% had one in any assay.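 Cell lines were cultured in 96-well plates, exposed to a single compound concentration, and assessed for percent growth 48 hours later.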 Unmarked numbers belong to inactive results. Calls of active or inactive are those of the source. The calls were made as follows: active = growth percent below 10; inactive = the rest.

For this test, the system named is HL-60(TB) leukemia. In words: NCI-60 one-dose screen, 48 h (100 = growth as untreated, 0 = no growth, -100 = all killed). To be noted: 10 µM unless noted.
On to `c1ccc(-c2c(-c3ccccc3)[n+](Cc3ccc4ccccc4c3)c(-c3ccccc3)n2Cc2ccc3ccccc3c2)cc1`, for which the growth is -59.9% (active).
In the case of `CCCCCc1ccc(S(=O)(=O)Nc2cccc(-c3csc(NC(=O)CNCCN(C)C)n3)c2)cc1`, the growth is 63%.
With `COC[C@]12CCC(C)(C)C[C@H]1C1=CC[C@@H]3[C@@]4(C)CCCNC(C)(C)[C@@H]4CC[C@@]3(C)[C@]1(C)CC2` the figure was -65.3% (active).
For the compound `C=CCn1c(SCC(=O)c2ccc(Br)cc2)nnc1-c1c[nH]c2ccccc12`, the growth was 92.3%.
With `CCCC(=O)NC(c1cccnc1)c1cc(C(C)(C)C)c2cccnc2c1O` (stereo not drawn) the figure was -13.7% (active); with `NS(=O)(=O)c1ccc(CCn2c(-c3ccc(C(=O)O)cc3)nc(-c3ccccc3)c2-c2ccccc2)cc1`, 101%.
The value for `CC(=O)N(C)C1CCc2c(sc(NC(=O)c3ccc(C(C)(C)C)cc3)c2C(N)=O)C1` (stereo not drawn) was 40.4%; that for `CCn1c(SCC(=O)Nc2cccc(C(=O)/C=C/c3ccc(Br)cc3)c2)nc2ccccc2c1=O` was 84.7%.
The value for `O=C(/C=C/c1ccccc1)c1cccc(O)c1` was 87.5%; that for `CCn1c(SCC(=O)Nc2cccc(C(=O)/C=C/c3ccc(C)cc3)c2)nc2ccccc2c1=O` was 92%; that for `Cc1ccc2c(n1)C(=O)C(Cl)=C(Nc1cccc(C(F)(F)F)c1)C2=O` was 32.3%.
Regarding `CCN(CC)c1ccc(/C=N/NC(=O)c2ccc(S(N)(=O)=O)cc2)c(O)c1`, the growth was 1.26% (active).
As to `COC(=O)c1cccc(NC2=C(Cl)C(=O)c3nc(C)ccc3C2=O)c1`, the growth is 24.3%.
